Test [1] can be described thus: NCI Yeast Anticancer Drug Screen. Data for the rad50 strain (AID 155).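 Also: 0% = growth of vehicle-only cultures of the same strain.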 Conditions: S. cerevisiae rad50 strain growth inhibition, hits give high values. The method, boiled down: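 Inhibition values express reduced yeast growth in compound-treated cultures relative to vehicle-treated controls.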
Test [2] can be described thus: NCI Yeast Anticancer Drug Screen. Data for the mec2-1 strain (AID 157). Conditions: S. cerevisiae mec2-1 strain, hits give high values. In a few lines: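 Growth inhibition is read against vehicle-treated controls after compound exposure of the mec2-1 yeast strain, which is defective in DNA damage repair or cell cycle control.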
The nature of test [3]: NCI Yeast Anticancer Drug Screen. Data for the sgs1 mgt1 strain (AID 161).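 Also: 0% = growth of cultures given vehicle only.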 Conditions: S. cerevisiae sgs1 mgt1 strain, hits give high values. The method, boiled down: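 Growth of a repair-deficient yeast mutant was monitored after compound treatment and expressed as inhibition relative to vehicle-treated cultures.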
Test [4] is described as follows: NCI Yeast Anticancer Drug Screen. Data for the cln2 rad14 strain (AID 165).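 Also: 0% = growth equal to vehicle treated cultures.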 To be noted: S. cerevisiae cln2 rad14 strain, hits give high values. The method, boiled down: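 Growth inhibition, relative to vehicle-treated controls, is the read-out. The test organism is a yeast strain with defined genetic alterations, cln2 rad14.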
Test [5] is described as follows: NCI Yeast Anticancer Drug Screen. Data for the bub3 strain (AID 167). Conditions: S. cerevisiae bub3 mutant strain, hits give high values. In a few lines:
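Steps: expose the mutant yeast strain to compound; grow alongside vehicle-treated cultures; measure growth; express inhibition against the vehicle cultures.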

Test [6] in a line: NCI Yeast Anticancer Drug Screen. Data for the mlh1 rad18 strain (AID 175). Conditions: S. cerevisiae mlh1 rad18 strain growth inhibition, hits give high values. In a few lines: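 Cells of a genetically altered yeast strain, deficient in DNA damage repair, were treated with compound. Their growth was then compared with that of vehicle-treated cultures to give inhibition.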
[7] abbreviates: at 5.0 µM (retest, dose inferred, filed as 0.5).
Where [8] appears, read: at 50.0 µM (retest, dose inferred, filed as 5.0).

The source of these data is PubChem BioAssay (NCI).

Compounds without any hit were thinned out: in the full panel of roughly 79,000, 15% have a hit. Values without a mark were called inactive. Active and inactive are the calls of the source. Rule as the data show it: active = growth inhibition above about 70%; inactive = the rest.

As for `C#CC(O)c1ccc(Cl)cc1Cl` (configuration not stated), the growth inhibition is 9% in test [1] (setting [7]); 96% (active) in test [1] (setting [8]); 99% (active) in test [1] (at 50.0 µM); -2% in test [2] (setting [7]); 95% (active) in test [2] (setting [8]); 99.5% (active) in test [2] (at 50.0 µM). For the same compound, the growth inhibition in test [3] (setting [7]) is 0%; in test [3] (setting [8]), 92% (active); in test [3] (at 50.0 µM), 95.3% (active); in test [4] (setting [7]) it was -1%; in test [4] (setting [8]), 94% (active); in test [4] (at 50.0 µM) it was 99.2% (active). The growth inhibition in test [5] (setting [7]) is 5%; in test [5] (setting [8]), 96% (active); in test [5] (at 50.0 µM) it was 99% (active); in test [6] (setting [7]) it was 6%; in test [6] (setting [8]), 98% (active); in test [6] (at 50.0 µM), 99.1% (active).

For `O=C1C(=O)N(c2ccc(Cl)c(Cl)c2)C(=O)C(=O)C1c1nc2ccccc2o1`, the growth inhibition was 21% in test [1] (setting [7]); 98% (active) in test [1] (setting [8]); 97.2% (active) in test [1] (at 50.0 µM); 17% in test [2] (setting [7]); 98% (active) in test [2] (setting [8]); 92.8% (active) in test [2] (at 50.0 µM). Moreover, the growth inhibition is 27% in test [3] (setting [7]); 95% (active) in test [3] (setting [8]); 97.2% (active) in test [3] (at 50.0 µM); 22% in test [4] (setting [7]); 90% (active) in test [4] (setting [8]); 94.8% (active) in test [4] (at 50.0 µM). Moreover, the growth inhibition in test [5] (setting [7]) is 3%; in test [5] (setting [8]), 96% (active); in test [5] (at 50.0 µM), 83.1% (active); in test [6] (setting [7]) it was 14%; in test [6] (setting [8]), 95% (active); in test [6] (at 50.0 µM), 96.7% (active).

Take `CC(CN1CCCCCCC1)C(c1ccccc1)c1ccccc1` (configuration not stated): the growth inhibition in test [1] (setting [7]) is 2%; in test [1] (setting [8]), 81% (active); in test [1] (at 50.0 µM), 66.3%; in test [2] (setting [7]), -3%; in test [2] (setting [8]), 76% (active); in test [2] (at 50.0 µM) it was 61.8%. The growth inhibition was 7% in test [3] (setting [7]); 98% (active) in test [3] (setting [8]); 94.1% (active) in test [3] (at 50.0 µM); -5% in test [4] (setting [7]); 73% (active) in test [4] (setting [8]); 96.2% (active) in test [4] (at 50.0 µM). Moreover, the growth inhibition was -2% in test [5] (setting [7]); 87% (active) in test [5] (setting [8]); 98.5% (active) in test [5] (at 50.0 µM); -3% in test [6] (setting [7]); 89% (active) in test [6] (setting [8]); 86.5% (active) in test [6] (at 50.0 µM).

Regarding `CNC1C(O)C(NC)C2OC3(O)C(=O)CC(C)OC3OC2C1O` (configuration not stated), the growth inhibition in test [1] (setting [7]) was -7%; in test [1] (setting [8]) it was 6%; in test [1] (at 50.0 µM), 84.1% (active); in test [2] (setting [7]), 1%; in test [2] (setting [8]), -19%; in test [2] (at 50.0 µM), 89.8% (active). Moreover, the growth inhibition was -7% in test [3] (setting [7]); -1% in test [3] (setting [8]); 9.05% in test [3] (at 50.0 µM); 17% in test [4] (setting [7]); 23% in test [4] (setting [8]); 83.7% (active) in test [4] (at 50.0 µM). The growth inhibition in test [5] (setting [7]) is -1%; in test [5] (setting [8]) it was -9%; in test [5] (at 50.0 µM) it was 86.3% (active); in test [6] (setting [7]) it was -27%; in test [6] (setting [8]) it was -30%; in test [6] (at 50.0 µM), 86.7% (active).

As for `CCOc1c(N=Nc2ccccc2OC)c(-c2ccccc2)nn1C(N)=S`, the growth inhibition was 10% in test [1] (setting [7]); 38% in test [1] (setting [8]); 67% in test [1] (at 50.0 µM); 1% in test [2] (setting [7]); 35% in test [2] (setting [8]); 63% in test [2] (at 50.0 µM). The growth inhibition was 26% in test [3] (setting [7]); 61% in test [3] (setting [8]); 76.1% (active) in test [3] (at 50.0 µM); -8% in test [4] (setting [7]); 20% in test [4] (setting [8]); 44% in test [4] (at 50.0 µM). Also, the growth inhibition in test [5] (setting [7]) is -1%; in test [5] (setting [8]), 29%; in test [5] (at 50.0 µM) it was 26.8%; in test [6] (setting [7]), 2%; in test [6] (setting [8]), 39%; in test [6] (at 50.0 µM), 53.4%.

As for `O=C(CCl)OCC(=O)c1ccc(-c2ccccc2)cc1`, the growth inhibition in test [1] (setting [7]) was 9%; in test [1] (setting [8]), 97% (active); in test [1] (at 50.0 µM), 10.2%; in test [2] (setting [7]), 5%; in test [2] (setting [8]), 97% (active); in test [2] (at 50.0 µM), -1.9%. The growth inhibition in test [3] (setting [7]) was 10%; in test [3] (setting [8]) it was 99% (active); in test [3] (at 50.0 µM), 21.2%; in test [4] (setting [7]), 28%; in test [4] (setting [8]), 95% (active); in test [4] (at 50.0 µM), 10.2%. In addition, the growth inhibition in test [5] (setting [7]) is 11%; in test [5] (setting [8]), 98% (active); in test [5] (at 50.0 µM), 19.4%; in test [6] (setting [7]) it was 16%; in test [6] (setting [8]), 98% (active); in test [6] (at 50.0 µM), 32.4%.

For `C=CCOC(=O)CCC(=O)N(CC)CC`, the growth inhibition in test [1] (setting [7]) was 4%; in test [1] (setting [8]), -10%; in test [1] (at 50.0 µM), -8.95%; in test [2] (setting [7]), -1%; in test [2] (setting [8]) it was 1%; in test [2] (at 50.0 µM) it was -12.7%. Moreover, the growth inhibition is -6% in test [3] (setting [7]); -11% in test [3] (setting [8]); -25.1% in test [3] (at 50.0 µM); -7% in test [4] (setting [7]); 0% in test [4] (setting [8]); 72.5% (active) in test [4] (at 50.0 µM). Moreover, the growth inhibition was -2% in test [5] (setting [7]); 1% in test [5] (setting [8]); -7.35% in test [5] (at 50.0 µM); -2% in test [6] (setting [7]); -10% in test [6] (setting [8]); -2.3% in test [6] (at 50.0 µM).

As to `CN(N(P(c1ccccc1)c1ccccc1)P(c1ccccc1)c1ccccc1)P(c1ccccc1)c1ccccc1`, the growth inhibition was -1% in test [1] (setting [7]); 2% in test [1] (setting [8]); 88.7% (active) in test [1] (at 50.0 µM); -5% in test [2] (setting [7]); 9% in test [2] (setting [8]); 81.9% (active) in test [2] (at 50.0 µM). For the same compound, the growth inhibition in test [3] (setting [7]) was -15%; in test [3] (setting [8]), 2%; in test [3] (at 50.0 µM), 88.2% (active); in test [4] (setting [7]), 2%; in test [4] (setting [8]), 0%; in test [4] (at 50.0 µM) it was 64.2%. Also, the growth inhibition is 1% in test [5] (setting [7]); -4% in test [5] (setting [8]); 76.5% (active) in test [5] (at 50.0 µM); -14% in test [6] (setting [7]); -17% in test [6] (setting [8]); 93.2% (active) in test [6] (at 50.0 µM).

For the compound `CCOC(=O)c1[nH]cnc1/N=N/c1nc(O)c(C#N)[nH]1`, the growth inhibition is 8% in test [1] (setting [7]); 98% (active) in test [1] (setting [8]); -5.65% in test [1] (at 50.0 µM); 3% in test [2] (setting [7]); 99% (active) in test [2] (setting [8]); 9.8% in test [2] (at 50.0 µM). For the same compound, the growth inhibition in test [3] (setting [7]) is -13%; in test [3] (setting [8]) it was 99% (active); in test [3] (at 50.0 µM), 6%; in test [4] (setting [7]), 6%; in test [4] (setting [8]), 99% (active); in test [4] (at 50.0 µM), 0.85%. Besides, the growth inhibition in test [5] (setting [7]) is -4%; in test [5] (setting [8]), 99% (active); in test [5] (at 50.0 µM) it was 1.55%; in test [6] (setting [7]) it was -6%; in test [6] (setting [8]), 99% (active); in test [6] (at 50.0 µM) it was -1.95%.
